Data published in PubChem BioAssay (Tox21).
Unmarked numbers belong to inactive results. Inconclusive results are not listed. Entries that show only a call come without a potency. The source made the active and inactive calls. Unless noted, calls follow the shape of the dose curve; as a rule, active = well fitted curve in the direction sought with a large enough effect in the repeat runs; inconclusive = weak or mixed curves; inactive = no such curve, though single readings can be large; an effect the other way counts as inactive or inconclusive.

Tests used:
[1] = qHTS assay to identify small molecule antagonists of the androgen receptor (AR) signaling pathway using the MDA cell line in the presence of 0.5 nM R1881 - cell viability counter screen (AID 1259242); also: nearly all actives have a fitted effect of over 45% in size; also: potency is read from the fitted curve at half-maximal effect
How it was run: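 Cytotoxicity toward MDA-kb2 cells is measured by CellTiter-Fluor live-cell protease fluorescence after 16 hr compound exposure at 37C in the presence of 0.5 nM R1881 stimulator.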

[2] = biological target: Androgen receptor (Homo sapiens) (UniProt P10275); assay: qHTS assay to identify small molecule antagonists of the androgen receptor (AR) signaling pathway using the MDA cell line in the presence of 0.5 nM R1881 (AID 1259243); also: nearly all actives have a fitted effect of over 50% in size; also: potency is read from the fitted curve at half-maximal effect
Sequence of Androgen receptor (Homo sapiens) (P10275 whole entry, looked up): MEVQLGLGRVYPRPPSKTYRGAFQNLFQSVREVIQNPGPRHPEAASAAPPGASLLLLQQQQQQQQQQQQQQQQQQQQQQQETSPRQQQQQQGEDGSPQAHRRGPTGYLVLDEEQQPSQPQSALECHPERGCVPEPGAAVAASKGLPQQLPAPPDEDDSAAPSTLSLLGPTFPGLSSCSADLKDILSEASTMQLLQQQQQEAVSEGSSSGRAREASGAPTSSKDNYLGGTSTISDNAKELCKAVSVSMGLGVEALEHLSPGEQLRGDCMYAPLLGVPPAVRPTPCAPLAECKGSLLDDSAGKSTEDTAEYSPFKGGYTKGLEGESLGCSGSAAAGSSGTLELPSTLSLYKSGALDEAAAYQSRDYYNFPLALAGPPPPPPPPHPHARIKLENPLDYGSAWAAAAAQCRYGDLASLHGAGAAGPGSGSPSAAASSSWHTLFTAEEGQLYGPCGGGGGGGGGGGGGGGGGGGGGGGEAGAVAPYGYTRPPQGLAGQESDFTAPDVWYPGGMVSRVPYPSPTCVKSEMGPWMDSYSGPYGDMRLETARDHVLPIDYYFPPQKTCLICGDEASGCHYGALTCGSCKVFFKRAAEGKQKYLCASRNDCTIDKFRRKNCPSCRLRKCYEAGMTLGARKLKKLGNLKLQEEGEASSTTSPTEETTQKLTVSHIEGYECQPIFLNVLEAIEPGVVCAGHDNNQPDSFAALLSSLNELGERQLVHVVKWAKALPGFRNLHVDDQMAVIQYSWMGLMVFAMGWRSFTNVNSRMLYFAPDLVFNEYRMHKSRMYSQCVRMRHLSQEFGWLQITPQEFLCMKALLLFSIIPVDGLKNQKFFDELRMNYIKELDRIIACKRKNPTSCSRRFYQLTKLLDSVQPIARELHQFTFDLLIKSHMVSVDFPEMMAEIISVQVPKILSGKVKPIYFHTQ
How it was run: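 Steps: seed MDA-kb2 cells, incubate 5 hr at 37C; pin-transfer compounds in DMSO; add R1881 to 0.5 nM final; incubate 16 hr; add ONE-Glo, wait 30 min at room temperature; read luminescence.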

[3] = biological target: Estrogen receptor (Homo sapiens) (UniProt P03372); assay: qHTS assay to identify small molecule antagonists of the estrogen receptor alpha (ER-alpha) signaling pathway using the BG1 cell line in the presence of 0.1 nM 17-beta-estradiol (AID 1259244); also: nearly all actives have a fitted effect of over 50% in size; also: potency is read from the fitted curve at half-maximal effect
Sequence of Estrogen receptor (Homo sapiens) (P03372 whole entry, looked up): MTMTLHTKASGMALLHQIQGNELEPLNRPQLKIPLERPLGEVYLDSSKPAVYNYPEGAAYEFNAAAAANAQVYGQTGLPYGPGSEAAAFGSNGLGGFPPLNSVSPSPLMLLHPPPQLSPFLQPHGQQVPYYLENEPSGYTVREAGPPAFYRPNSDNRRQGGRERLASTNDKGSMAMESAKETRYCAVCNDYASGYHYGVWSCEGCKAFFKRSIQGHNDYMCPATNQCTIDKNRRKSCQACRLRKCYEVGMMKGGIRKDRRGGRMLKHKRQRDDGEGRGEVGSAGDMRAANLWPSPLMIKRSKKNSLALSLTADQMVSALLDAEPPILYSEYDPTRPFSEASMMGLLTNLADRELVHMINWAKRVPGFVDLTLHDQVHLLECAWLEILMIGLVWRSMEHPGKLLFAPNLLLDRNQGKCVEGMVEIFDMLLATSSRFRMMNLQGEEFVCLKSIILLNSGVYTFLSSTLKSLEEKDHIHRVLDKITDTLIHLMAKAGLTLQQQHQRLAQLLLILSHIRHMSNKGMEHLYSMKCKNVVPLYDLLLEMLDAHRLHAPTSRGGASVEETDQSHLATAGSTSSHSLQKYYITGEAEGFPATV
How it was run: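 After 5 days in hormone-depleted medium (charcoal-stripped serum, no phenol red), VM7Luc4E2 cells were seeded, incubated 24 h, then co-treated with compound and 0.1 nM (final) estradiol for 22 h before luminescence detection.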

[4] = qHTS assay to identify small molecule HDAC inhibitors (AID 1259364); also: nearly all actives have a fitted effect of over 45% in size; also: potency is read from the fitted curve at half-maximal effect; as to activity change, negative = inhibition: top concentration of the series differs between compounds
How it was run: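 Homogeneous cell-based luminescent assay of endogenous class I/II HDAC activity; HCT-116 cells, 2 h compound exposure, 30 min HDAC-Glo development at RT.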

[5] = qHTS assay to identify small molecule HDAC inhibitors - cell viability counter screen (AID 1259365); also: nearly all actives have a fitted effect of over 50% in size; also: potency is read from the fitted curve at half-maximal effect; as to activity change, negative = cytotoxicity: series mostly up to about 92 µM
How it was run: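 Cytotoxicity was gauged in wild-type HCT-116 cells after a brief 2hr treatment with DMSO-dissolved compounds at 37C and 5% CO2, using CellTiter-Glo luminescence developed for 30min at room temperature.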

[6] = qHTS assay to identify small molecule agonists of the sonic hedgehog signaling (Shh) pathway - cell viability counter screen (AID 1259366); also: nearly all actives have a fitted effect of over 50% in size; also: potency is read from the fitted curve at half-maximal effect
How it was run: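 Stable Gli1-Luc NIH/3T3 clone, 2,000 cells/well. Compound exposure 24hr at 37C. Read-out: CellTiter-Fluor fluorescence.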

[7] = qHTS assay to identify small molecule antagonists of the sonic hedgehog signaling (Shh) pathway - cell viability counter screen (AID 1259367); also: nearly all actives have a fitted effect of over 55% in size; also: potency is read from the fitted curve at half-maximal effect
How it was run: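 Seed 3T3 Gli1-Luc cells at 2,000 per well; incubate 4 hr; add compound in DMSO, then conditioned medium; incubate at 37C with 5% CO2; add CellTiter-Fluor after 23 hr; read fluorescence 1 hr later.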

[8] = qHTS assay to identify small molecule agonists of the sonic hedgehog signaling (Shh) pathway (AID 1259368; calls by dose curve;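 also: NIH/3T3-derived 3T3Gli1-Luc cells carrying a stable Gli1-driven firefly luciferase reporter; series mostly up to about 92 µM; nearly all actives have a fitted effect of over 15% in size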)
How it was run: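 Steps: seed 3T3 Gli1-Luc cells, incubate 4 hr at 37 C, pin-transfer compounds in DMSO alongside a positive control, incubate 24 hr, add luciferase detection reagent, wait 30 min at room temperature, read luminescence.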

[9] = qHTS assay to identify small molecule antagonists of the sonic hedgehog signaling (Shh) pathway (AID 1259369; calls by dose curve; also: nearly all actives have a fitted effect of over 45% in size; also: potency is read from the fitted curve at half-maximal effect)
How it was run: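 Inhibition of Shh signalling is measured as reduced Gli1-response-element firefly luciferase output in an NIH/3T3-derived stable reporter clone stimulated with conditioned medium for 24hr.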

[10] = qHTS assay to identify small molecule phospholipidosis (PLD) inducers (AID 1259344; active = well fitted curve in the direction sought with a large enough effect; an effect the other way counts as inactive or inconclusive; also: potency is read from the fitted curve at half-maximal effect)
How it was run: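 Quantitative HTS in HepG2: compound plus LipidTOX Red dye for 24 h, paraformaldehyde fixation with Hoechst 33342, widefield high-content imaging; amiodarone as positive and DMSO as negative control.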

CC1=CP(=O)(c2ccccc2)CC1 (stereo not given)
Potency [1]: inactive
Potency [2]: inactive
Potency [3]: inactive
Potency [4]: inactive
Potency [5]: inactive
Potency [6]: inactive
Potency [7]: inactive
Potency [8]: inactive
Potency [9]: inactive

CCCSS/C(CCO)=C(\C)N(C=O)Cc1cnc(C)nc1N
Potency [1]: inactive
Potency [2]: inactive
Potency [3]: inactive
Potency [4]: inactive
Potency [5]: inactive
Potency [7]: inactive
Potency [8]: inactive
Potency [9]: inactive

CO[Si](CCCNCCNCCN)(OC)OC
Potency [1]: inactive
Potency [2]: inactive
Potency [3]: inactive
Potency [4]: inactive
Potency [5]: inactive
Potency [6]: inactive
Potency [7]: inactive
Potency [8]: inactive
Potency [9]: inactive

CCOC(OCC)C(=O)c1ccccc1
Potency [1]: inactive
Potency [2]: inactive
Potency [3]: inactive
Potency [4]: inactive
Potency [5]: inactive
Potency [6]: inactive
Potency [7]: inactive
Potency [8]: inactive
Potency [9]: inactive

O=CC1CC1
Potency [1]: inactive
Potency [2]: inactive
Potency [3]: inactive
Potency [4]: inactive
Potency [5]: inactive
Potency [6]: inactive
Potency [7]: inactive
Potency [8]: inactive
Potency [9]: inactive

CCC(C)c1ccccc1 (stereo not given)
Potency [1]: inactive
Potency [2]: inactive
Potency [3]: inactive
Potency [4]: inactive
Potency [5]: inactive
Potency [6]: inactive
Potency [7]: inactive
Potency [8]: inactive
Potency [9]: inactive

COc1ccc(-n2nc(CCC(=O)N(C)O)cc2-c2ccc(Cl)cc2)cc1
Potency [1]: inactive
Potency [2]: inactive
Potency [3]: 26.6 µM (active)
Potency [4]: inactive
Potency [6]: inactive
Potency [7]: inactive
Potency [8]: inactive

Cc1cccc(N(C)C)c1
Potency [1]: inactive
Potency [2]: inactive
Potency [3]: inactive
Potency [4]: inactive
Potency [5]: inactive
Potency [6]: inactive
Potency [7]: inactive
Potency [8]: inactive
Potency [9]: inactive

O=C(O)Cc1ccc(OCCNC[C@H](O)c2ccccc2)cc1
Potency [1]: inactive
Potency [2]: inactive
Potency [3]: inactive
Potency [10]: inactive
Potency [5]: inactive
Potency [6]: inactive
Potency [8]: inactive

CO[Si](CCC1CCC2OC2C1)(OC)OC (stereo not given)
Potency [1]: inactive
Potency [2]: inactive
Potency [3]: inactive
Potency [4]: inactive
Potency [5]: inactive
Potency [6]: inactive
Potency [7]: inactive
Potency [8]: inactive
Potency [9]: inactive

Oc1ccc(-c2ccccc2)c(Cl)c1
Potency [1]: inactive
Potency [2]: 1.93 µM (active)
Potency [3]: inactive
Potency [4]: inactive
Potency [5]: inactive
Potency [8]: inactive
Potency [9]: inactive

C[C@H]1O[C@@H](O[C@H]2[C@@H](O)C[C@H](O[C@H]3[C@@H](O)C[C@H](O[C@H]4CC[C@@]5(C)[C@H](CC[C@@H]6[C@@H]5C[C@@H](O)[C@]5(C)[C@@H](C7=CC(=O)OC7)CC[C@]65O)C4)O[C@@H]3C)O[C@@H]2C)C[C@H](O)[C@@H]1O
Potency [1]: inactive
Potency [2]: inactive
Potency [10]: 11.2 µM (active)
Potency [4]: inactive
Potency [5]: inactive
Potency [6]: inactive
Potency [7]: inactive
Potency [8]: inactive

O=C(NO)c1ccccc1
Potency [1]: inactive
Potency [2]: inactive
Potency [10]: inactive
Potency [5]: inactive
Potency [6]: 26 µM (active)
Potency [8]: inactive

CCN1CCN(c2cc(-c3ccc(F)cc3)c3c(n2)CCCCCC3)CC1
viability change, negative = cytotoxic [1]: 1.73% [at 19 µM]
activity, negative = inhibition [2]: -22% [at 19 µM]
PLD induction [10]: 12.7% [at 7.66 µM]
activity change, negative = inhibition [4]: 1.74% [at 19 µM]
activity change, negative = cytotoxicity [5]: -2.01% [at 19 µM]
viability change, negative = cytotoxic [6]: -8.82% [at 19 µM]
viability change, negative = cytotoxic [7]: -5.57% [at 19 µM]
activity change [8]: -0.431% [at 18.9 µM, stronger effect = higher value]
activity change, negative = inhibition [9]: 15.3% [at 19 µM]

CC(C)(C)c1cc(CCC(=O)NCCCCCCNC(=O)CCc2cc(C(C)(C)C)c(O)c(C(C)(C)C)c2)cc(C(C)(C)C)c1O
Potency [1]: inactive
Potency [2]: inactive
Potency [4]: inactive
Potency [5]: inactive
Potency [6]: inactive
Potency [7]: inactive
Potency [8]: inactive
Potency [9]: inactive

c1ccc(Sc2ccccc2)cc1
Potency [1]: inactive
Potency [2]: inactive
Potency [3]: inactive
Potency [4]: inactive
Potency [6]: inactive
Potency [8]: inactive
Potency [9]: 27.3 µM (active)

C=C1C(C)(C)[C@@]2(Cl)C(Cl)[C@]1(Cl)C(Cl)(Cl)C2(Cl)Cl (stereo not given in full)
Potency [1]: inactive
Potency [2]: 60 µM (active)
Potency [4]: inactive
Potency [5]: inactive
Potency [7]: inactive
Potency [8]: inactive
Potency [9]: 21.3 µM (active)

COc1cccc(OC)c1O
Potency [1]: inactive
Potency [2]: inactive
Potency [4]: inactive
Potency [5]: inactive
Potency [6]: inactive
Potency [7]: inactive
Potency [8]: inactive
Potency [9]: inactive

CC(C)(C)c1n[nH]c(=O)n(N)c1=O
Potency [1]: inactive
Potency [2]: inactive
Potency [3]: inactive
Potency [5]: inactive
Potency [6]: inactive
Potency [7]: inactive
Potency [8]: inactive
Potency [9]: inactive

C=CC/C=C/C/C=C/C/C=C/C
Potency [1]: inactive
Potency [2]: inactive
Potency [4]: inactive
Potency [5]: inactive
Potency [6]: inactive
Potency [7]: inactive
Potency [8]: inactive
Potency [9]: inactive

CCCCN(C)C
Potency [1]: inactive
Potency [2]: inactive
Potency [4]: inactive
Potency [5]: inactive
Potency [6]: inactive
Potency [7]: inactive
Potency [8]: inactive
Potency [9]: inactive

CCCCCCCCCCCCN(CCO)CCO
Potency [1]: 60.9 µM (active)
Potency [2]: 48.4 µM (active)
Potency [4]: inactive
Potency [5]: inactive
Potency [8]: inactive
Potency [9]: 21.6 µM (active)

CCN=C1C=CC(=C(c2ccc(N(CC)CC)cc2)c2ccc(N(CC)CC)cc2)c2ccccc21
Potency [1]: 2.71 µM (active)
Potency [2]: 0.608 µM (active)
Potency [4]: 27.1 µM (active)
Potency [5]: 34.2 µM (active)
Potency [6]: 21.6 µM (active)
Potency [7]: 24.2 µM (active)
Potency [8]: inactive

CC(=O)O[C@@H]1C[C@@H]2CC[C@@]1(C)C2(C)C
Potency [1]: inactive
Potency [2]: inactive
Potency [4]: inactive
Potency [5]: inactive
Potency [6]: inactive
Potency [7]: inactive
Potency [8]: inactive
Potency [9]: inactive

O=C[C@H](O)[C@H](O)[C@H](O)CO
Potency [1]: inactive
Potency [2]: inactive
Potency [4]: inactive
Potency [5]: inactive
Potency [6]: inactive
Potency [7]: inactive
Potency [8]: inactive

CC(C)=CCCC(C)O (stereo not given)
Potency [1]: inactive
Potency [2]: inactive
Potency [3]: inactive
Potency [5]: inactive
Potency [6]: inactive
Potency [7]: inactive
Potency [8]: inactive
Potency [9]: inactive
